ERa SRC1 pot – enhances coactivator binding to human estrogen receptor alpha | P03372 | TR-FRET ERalpha-LBD/SRC-Cy5 coactivator binding, 2 h; 100 = basal binding, no effect | coactivator binding (% of control), % at 25.6 µM | hit rate 1.3% among 86,000 | AID 639; in the data active = activity above about 200%;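 also: binding measured in presence of low estradiol as agonist stimulus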
MRP1 act – activates MRP-1 | H69AR cells + doxorubicin, viability rescue, CellTiter-Glo | viability increase, % at 10 µM | hit rate 0.61% among 140,000;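 active = viability gain under doxorubicin at or above a set limit, the compound median plus 3 SD, cut at about 4.7% in these data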;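 also: MRP-1 overexpressing cells given doxorubicin 25 µM after compound pretreatment; 18-22 h compound pretreatment then 72 h with doxorubicin before readout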
ERb SRC1 inh – blocks coactivator binding to human estrogen receptor beta | Q92731 | TR-FRET ER-beta LBD / SRC1-Cy5 peptide binding; receptor agonist-loaded with 1 µM estradiol | inhibition, % at 25.6 µM | hit rate 1.3% among 86,000;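 active = compounds whose percent inhibition of the receptor-coactivator binding signal exceeds about 50% in the single-dose screen, limit read from the data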
Target sequence (Q92731 whole entry, looked up, the tested form may be a part): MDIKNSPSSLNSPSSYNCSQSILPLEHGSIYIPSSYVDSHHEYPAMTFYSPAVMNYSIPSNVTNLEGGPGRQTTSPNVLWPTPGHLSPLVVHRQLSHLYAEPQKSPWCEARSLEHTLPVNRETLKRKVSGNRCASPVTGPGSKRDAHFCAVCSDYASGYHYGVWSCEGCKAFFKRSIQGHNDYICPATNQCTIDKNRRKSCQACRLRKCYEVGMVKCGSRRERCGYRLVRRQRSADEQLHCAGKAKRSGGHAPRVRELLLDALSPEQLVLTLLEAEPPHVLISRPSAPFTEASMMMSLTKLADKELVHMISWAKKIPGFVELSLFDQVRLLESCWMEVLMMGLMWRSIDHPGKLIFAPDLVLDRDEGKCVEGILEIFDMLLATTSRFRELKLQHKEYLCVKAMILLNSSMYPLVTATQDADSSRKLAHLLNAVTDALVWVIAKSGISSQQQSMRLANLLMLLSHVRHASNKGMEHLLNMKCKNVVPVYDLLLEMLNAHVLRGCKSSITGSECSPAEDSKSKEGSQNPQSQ
MRP reversal – reverses drug resistance mediated by MRP | H69AR cells + 2 uM doxorubicin, CellTiter-Glo, 72 h | differential viability (reversal), % at 10 µM | hit rate 0.04% among 85,000 | AID 602;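 active = viability drop by adding the cancer drug above about 55%, with treated viability meeting a 40% cutoff, limit read from the data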;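 also: larger differential means the compound sensitizes cells more to doxorubicin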
ERa SRC1 inh – ER-alpha (human) coactivator binding inhibition; P03372; TR-FRET ER-alpha LBD / SRC-1 peptide, estradiol-bound; inhibition, % at 25.6 µM; hit rate 1.7% among 86,000; AID 629; in the data active = inhibition above about 50%
Smad3 FoxH1 inh – Smad3 (human) transcription factor binding inhibition; TR-FRET Smad3/Dy647-FoxH1 peptide binding, europium anti-His; inhibition, % at 25 µM; P84022; hit rate 0.29% among 88,000; AID 630;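 active = compounds that reduce the energy-transfer binding signal between the protein and its labelled peptide by more than half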
A number is an active result; - = inactive; . = no result shown; [ ] = remark or other dose. Sampled rows, rich in hits. Any-hit rate of the full collection: about 2.8%.

SMILES	ERa SRC1 pot	MRP1 act	ERb SRC1 inh	MRP reversal	ERa SRC1 inh	Smad3 FoxH1 inh
Cc1c(C(=O)N2CCC3(CC2)OCCO3)oc2ccc(S(=O)(=O)N3CCOCC3)cc12	-	-	-	-	-	67
C=CCOc1ccc(CC2C(=O)N(C)C(=O)N(C)C2=O)cc1	-	-	-	-	57	-
O=C(c1ccc2nc(-c3ccco3)c(-c3ccco3)nc2c1)N1CCC2(CC1)OCCO2	-	-	76[fluorescence artefact?]	-	56[fluorescence artefact?]	-
Cc1ccc(N2C(=O)NC(=O)/C(=C\c3ccsc3)C2=O)cc1C	.	5.5	.	.	.	.
O=C(Nc1ccc([As](=O)(O)O)cc1)Nc1cccc(Cl)c1Cl	.	.	.	.	.	-
CC(C)=C[C@H]1[C@H](C(=O)OCc2cc3c(cc2Cl)OCO3)C1(C)C	.	.	.	.	.	-
O=C(O)CN1CCN(CC(=O)O)CC(=O)[O][Hg][O]C(=O)C1	.	.	.	.	.	-
Cc1cc2c(s1)NC(=O)CN=C2c1cccs1	-	-	-	-	-	-
Cc1ccc(NC(=[OH+])c2cc3ccccc3cc2O)c(C)c1.Cc1ccc(NC(=[OH+])c2cc3ccccc3cc2O)c(C)c1.[Ni]	.	.	.	.	.	-
CCN(CC)c1ccc(CC2C(=O)N(C)C(=O)N(C)C2=O)cc1	.	-	.	.	.	.
O=C(c1ccc(CS(=O)(=O)c2ccccc2)o1)N1CCC2(CC1)OCCO2	-	-	74[fluorescence artefact?]	-	-	-
O=C(O)C[SH+]CC(=O)O.O=C(O)C[SH+]CC(=O)O.[Cu]	.	.	.	.	.	-
CN(C)c1ccc(NC(=O)CN2C(=O)CN=C(c3ccccc3)c3ccccc32)cc1	-	-	53[fluorescence artefact?]	-	-	-
CN(C)CS/C(N)=N/[C@H](O)C(Cl)(Cl)Cl	.	.	.	.	.	54
Cn1c(=O)cc(SCC(=O)N2CCC3(CC2)OCCO3)c2ccc(Cl)cc21	-	-	-	-	-	56[fluorescence artefact?]
C[C@@H]1O[C@H](OC2[C@@H](O)[C@H](O)C(O)[C@H](O)[C@H]2O)[C@@H](N)C[C@H]1N=C(N)C(=O)O (stereo partly drawn)	.	.	.	.	.	-
Nc1cc[c]([Hg])cc1.Nc1nc2c(ncn2[C@H]2O[C@H](CO)[C@@H](O)[C@@H]2O)c(=[SH+])[nH]1	.	.	.	.	.	73
COc1ccc(N2C(=O)CC(N3CCC(n4c(=O)[nH]c5ccccc54)CC3)C2=O)cc1 (stereo not drawn)	-	5.5	-	-	-	-
CCOc1ccccc1-n1c(O)c(C=Nc2ccc(N(CC)CC)cc2)c(=O)[nH]c1=O	-	-	-	-	62[fluorescence artefact?]	-
CN(C)c1ccc(NC(=O)CN2C(=O)CN=C(c3ccccc3)c3cc(Cl)ccc32)cc1	-	6.8	-	-	-	-
C[C@@H]1O[C@H](O[C@H]2C[C@@H](O)[C@]3(CO)[C@@H]4[C@@H](O)C[C@]5(C)[C@@H](C6=CC(=O)OC6)CC[C@@]5(O)[C@H]4CC[C@@]3(O)C2)[C@@H](O)[C@H](O)[C@H]1O	.	.	.	.	.	-
O=S(=O)(O)/C(=C\c1ccccc1)c1ccccc1 (tested in a mixture with another compound)	.	.	.	.	.	-
CC12CN3CC(C)(CN(C1)C3c1ccncc1)C2=O (stereo not drawn)	-	-	93[fluorescence artefact?]	-	-	-
CCCNC(=O)c1c(N)n(CC2CCCO2)c2nc3ccccc3nc12 (stereo not drawn)	-	-	-	-	-	61
C/C(N[O-])=C(\C)[N+]([O-])=[Rh][Cl].CC(=N\[O-])/C(C)=N/[O-].c1ccc([PH+](c2ccccc2)c2ccccc2)cc1	.	.	.	.	.	-
SMILES	ERa SRC1 pot	MRP1 act	ERb SRC1 inh	MRP reversal	ERa SRC1 inh	Smad3 FoxH1 inh
O=C(c1ccc(CS(=O)(=O)c2ccc(Br)cc2)o1)N1CCC2(CC1)OCCO2	-	-	-	-	-	-
CC(=O)O/C(=C1\C[C@@H]2[C@H]3CC=C4C[C@@H](OC(C)=O)CC[C@]4(C)[C@@H]3CC[C@@]2(C)C1=O)C(F)(F)F	.	.	.	.	.	-
O=C(NCC1CC1)[C@@H]1C2c3ccccc3C(c3ccccc32)[C@@H]1C(=O)O	.	.	.	.	.	-
C(=NCCN1CCOCC1)=NC1CCCCC1	.	.	.	.	.	-
O=C(COc1ccc(Cl)cc1)N1CCN(Cc2ccccc2)CC1	-	6.5	-	-	-	-
CCN(CC)c1ccc(N=Cc2c(O)n(-c3ccccc3C)c(=O)[nH]c2=O)cc1	-	-	-	-	-	-
COc1ccccc1CN1CCN(C(=O)COc2ccccc2)CC1	-	-	-	-	-	-
Clc1cccc(Cl)c1C1N2CCCN12 (stereo not drawn)	-	-	81[fluorescence artefact?]	-	-	-
Cc1ccc(NC(=O)CN2C(=O)CN=C(c3ccccc3)c3cc(Cl)ccc32)cc1	-	-	-	-	-	-
CCN(CC)S(=O)(=O)c1ccc(NN=C(C#N)C#N)cc1	.	5.6	.	.	.	.
Nc1nc(N)c(N=Nc2ccc([As](=O)(O)O)cc2)c(=O)[nH]1	.	.	.	.	.	-
CCNC(C)(C)[C@@H](SS)c1ccc(Br)cc1	.	.	.	.	.	96
COc1ccc(Cn2c(N)c(C(=O)NCc3ccco3)c3nc4ccccc4nc32)cc1	-	-	-	-	73	-
Nc1nc(N)c(N=Nc2ccc([As](=O)(O)O)c(O)c2)c(N)n1	.	.	.	.	.	84
O=C1CN=C(c2cccs2)c2c(sc3c2CCCC3)N1	-	-	64[fluorescence artefact?]	-	-	-
COCC(C)OC(=O)c1c(N)n(Cc2ccco2)c2nc3ccccc3nc12 (stereo not drawn)	-	-	58[fluorescence artefact?]	-	-	-
